38 compounds from PubChem BioAssay (NCI) can be followed below.

This is part of a sample that, as a whole, favours compounds with a hit. Of some 79,000 tested, about 15% had one in any assay. Active and inactive are the calls of the source. Rule as the data show it: active = growth inhibition above about 70%; inactive = the rest.

The test in a line: NCI Yeast Anticancer Drug Screen. Data for the rad50EPP+ strain (AID 151).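 Also: 0% = growth of vehicle-treated control cultures.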 As to conditions: S. cerevisiae rad50 mutant strain, at 33.0 µM, stronger effect = higher value. The method, boiled down: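 Exposing the rad50EPP+ strain to each compound, growth was compared with vehicle-only cultures to give inhibition.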
On to `O=[N+]([O-])c1cc[n+]([O-])cc1`, for which the growth inhibition was 48% (inactive). The value for `CC1(C)CC(=O)C(/C=N/c2nc(-c3ccccc3)cs2)=C(O)C1` was 27% (inactive).

On to `Nc1nc(N)c2nc(CNc3ccc(C(=O)NC(CCC(=O)O)C(=O)O)cc3F)cnc2n1` (stereo not drawn), for which the growth inhibition is 15% (inactive). The value for `COC(=O)CC1(O)C(/C=C/c2ccccc2)C(C(=O)OC)C(=O)C(C(=O)OC)C1C(=O)OC` (stereo not drawn) was -6% (inactive); that for `CC(C)(C)c1ccc(NS(=O)(=O)c2ccc(N)cc2)cc1` was 11% (inactive). With `CCN(CC)CCNc1ccc([N+](=O)[O-])c2nc3ccccc3c(N)c12` the figure was 34% (inactive). The value for `CCCCN(CCCC)C(=O)/C=C/c1ccccc1` was 14% (inactive); that for `O=c1[nH]c(-c2ccccc2)nc2c1sc1nc3ccccc3n12` was -40% (inactive); that for `O=[N+]([O-])c1ccc2c(c1)/C(=N/N=C1c3ccccc3Cc3ccccc31)c1cc([N+](=O)[O-])cc([N+](=O)[O-])c1-2` was 97% (active).

Take `CC(C)C(C)/C=C\C(C)C1CCC2C3=CC=C4CC(O)CCC4(C)C3CCC21C` (stereo not drawn): the growth inhibition is -9% (inactive). Regarding `O=C1Nc2ccc(Br)cc2C1=Nc1ccc2c(c1)OCO2`, the growth inhibition is -35% (inactive). The value for `CCCCOCn1c(=O)[nH]c(=O)c2cc(Br)ccc21` was -61% (inactive); that for `Cc1ccc(S/C(=C\C(=O)O)c2ccccc2)cc1` was 25% (inactive); that for `O=[N+]([O-])/C=C/c1cc(Cl)c(/C=C/[N+](=O)[O-])cc1Cl` was 66% (inactive). The value for `Cc1cc(S(=O)(=O)Nc2nnc3cnc4ccccc4n23)c(S)cc1Cl` was -57% (inactive). As to `O=C(/C=C/c1cc(Cl)cc(Cl)c1O)c1cccc(O)c1`, the growth inhibition is 97% (active). The value for `NC1CCCCC1N.Nc1c(N=Nc2ccc(-c3ccc(N=Nc4cc(S(=O)(=O)[O-])c5ccccc5c4N)cc3)cc2)cc(S(=O)(=O)[O-])c2ccccc12.[OH3+].[OH3+].[Pt+4]` was 88% (active); that for `COC(=O)CCC(NC(=S)N/N=C(\C)c1ccccn1)C(=O)OC` (stereo not drawn) was 18% (inactive). With `NC(=O)C(=O)NNc1ccccc1` the figure was 85% (active); with `COc1cc(C2SCC(=O)N2c2ccc(-c3ccc(-n4c(-c5ccccc5)nc5ccccc5c4=O)cc3)cc2)ccc1O` (stereo not drawn), 27% (inactive); with `COc1ccc(/C=C/c2sc3ccccc3[n+]2CCCCI)cc1OC`, 0% (inactive). The value for `Cc1c(C(C)C)cc(OCCO)cc1C(C)C` was 6% (inactive).

`Cc1cc(NCCCCCCCCNc2cc(C)nc3cc(N)ccc23)c2ccc(N)cc2n1`: the growth inhibition is 95% (active). With `C=C(Cl)COC(=O)Nc1cccc(Cl)c1` the figure was 75% (active); with `CC(=O)OC1CC2C(C)(C)C(=O)C=C[C@]2(C)C2CCC3(C)C(=CCC3[C@H](CO)C[C@H](O)C(=O)C(C)(C)O)[C@]12C` (stereo partly drawn), -39% (inactive). The value for `COc1ccc(/C=C/C(=O)c2ccccc2)cc1OC` was 27% (inactive). With `COc1c(O)c(C=O)c(Br)c(C=O)c1O`, the growth inhibition was 95% (active). As to `O=[N+]([O-])c1cc(Cl)cnc1Br`, the growth inhibition was 96% (active). The value for `Cc1ccc2c(c1)C1(SC(C)C(=O)N1c1ccc(Cl)cc1)C(=O)N2` (stereo not drawn) was -2% (inactive). With `COc1cc(CSc2ccc(O)cc2)cc(O)c1O` the figure was -6% (inactive); with `Cc1ccc2c3ccc4c(c3n(C)c2c1)C(=O)C=CC4=O`, 76% (active). With `O=C(Nc1ccc(Cl)cc1)Nc1nnc2nc(C(C(=O)c3cccc([N+](=O)[O-])c3Cl)c3nc4nnc(NC(=O)Nc5ccc(Cl)cc5)n4[nH]c3=O)c(=O)[nH]n12` the figure was 23% (inactive). For `O=C(O)C1CC(c2ccccc2)=NN1c1ccccc1` (stereo not drawn), the growth inhibition was -3% (inactive). The value for `CCCCc1ccc(-n2c(C)c(COC(=O)NC)c(COC(=O)NC)c2C)cc1` was 90% (active); that for `CCC(=O)c1cc(C(=O)C(=S)SC)cc(C(=O)C(=S)SC)c1` was 96% (active). With `CCn1c(O)c(C=Nc2ccccc2)s/c1=N/Nc1nc(-c2ccccc2)cs1` the figure was 54% (inactive); with `Cc1ccccc1N=C(NO)c1ccccc1`, 42% (inactive); with `Cc1nc2ccccc2nc1NNc1ccccc1`, 65% (inactive).
